# Publication PMC7862700, “An all-to-all approach to the identification of sequence-specific readers for epigenetic DNA modifications on cytosine”
# Tests used:
# Assay in all cases: DAPPL (digital affinity profiling via proximity ligation, sequencing); 10 mM Tris-HCl pH 7.5, 50 mM NaCl, 1 mM DTT, 4% glycerol, room temperature, 30 min; GST-TFs on glutathione beads, 16-mer random dsDNA library, 0.1% formaldehyde crosslink after washing; high values mean tight binding
# FLI1 = target: T1, FLI1 (Homo sapiens, UniProt Q01543 1-452); conditions: protein: recombinant; tags: N-terminal GST; dsDNA, one strand shown
# T1 sequence: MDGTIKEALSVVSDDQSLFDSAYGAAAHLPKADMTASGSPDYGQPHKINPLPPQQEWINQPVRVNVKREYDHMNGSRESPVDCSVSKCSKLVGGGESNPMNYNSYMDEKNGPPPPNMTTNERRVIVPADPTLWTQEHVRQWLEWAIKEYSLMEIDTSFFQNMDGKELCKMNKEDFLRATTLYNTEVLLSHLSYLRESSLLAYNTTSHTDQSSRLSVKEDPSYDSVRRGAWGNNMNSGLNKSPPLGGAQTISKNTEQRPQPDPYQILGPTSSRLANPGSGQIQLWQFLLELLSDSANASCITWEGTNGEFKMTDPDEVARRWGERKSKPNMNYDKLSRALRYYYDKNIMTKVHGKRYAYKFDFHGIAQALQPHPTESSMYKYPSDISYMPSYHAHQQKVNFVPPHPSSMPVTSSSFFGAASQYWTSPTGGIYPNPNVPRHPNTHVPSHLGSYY
# Summary of the method: (§1)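 Binding signal is defined as a hexamer's read frequency for one factor over its frequency for the tag-only sample. To obtain reads, GST-fused human transcription factors were expressed in yeast, captured on glutathione beads, barcoded with DNA and pooled with that sample. Pools met 200 nmole of a 16-mer random double-stranded DNA library in Tris/NaCl/DTT/glycerol buffer for 30 min at room temperature before washing, 0.1% formaldehyde crosslinking, proximity ligation (BsaI/T4 ligase, 1 h, 37 °C), PCR and Illumina NextSeq500 sequencing.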
# ELK1 = target: T2, ELK1 (Homo sapiens, UniProt P19419 1-428); conditions: protein: recombinant; tags: N-terminal GST; dsDNA, one strand shown
# T2 sequence: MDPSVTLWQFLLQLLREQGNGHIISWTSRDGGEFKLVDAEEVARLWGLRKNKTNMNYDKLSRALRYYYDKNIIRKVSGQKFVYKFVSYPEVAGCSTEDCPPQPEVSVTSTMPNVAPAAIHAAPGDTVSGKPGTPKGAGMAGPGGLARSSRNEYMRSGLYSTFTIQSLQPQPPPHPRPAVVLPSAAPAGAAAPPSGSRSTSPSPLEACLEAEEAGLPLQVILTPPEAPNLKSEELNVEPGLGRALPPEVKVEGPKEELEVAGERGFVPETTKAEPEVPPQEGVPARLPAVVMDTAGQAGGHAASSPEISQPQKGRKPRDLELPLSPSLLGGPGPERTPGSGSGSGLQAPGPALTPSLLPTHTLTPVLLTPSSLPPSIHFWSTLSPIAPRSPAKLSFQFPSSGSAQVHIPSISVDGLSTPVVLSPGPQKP
# Summary of the method: as §1
# GABPA = target: T3, GABPA (Homo sapiens, UniProt Q06546 1-454); conditions: protein: recombinant; tags: N-terminal GST; dsDNA, one strand shown
# T3 sequence: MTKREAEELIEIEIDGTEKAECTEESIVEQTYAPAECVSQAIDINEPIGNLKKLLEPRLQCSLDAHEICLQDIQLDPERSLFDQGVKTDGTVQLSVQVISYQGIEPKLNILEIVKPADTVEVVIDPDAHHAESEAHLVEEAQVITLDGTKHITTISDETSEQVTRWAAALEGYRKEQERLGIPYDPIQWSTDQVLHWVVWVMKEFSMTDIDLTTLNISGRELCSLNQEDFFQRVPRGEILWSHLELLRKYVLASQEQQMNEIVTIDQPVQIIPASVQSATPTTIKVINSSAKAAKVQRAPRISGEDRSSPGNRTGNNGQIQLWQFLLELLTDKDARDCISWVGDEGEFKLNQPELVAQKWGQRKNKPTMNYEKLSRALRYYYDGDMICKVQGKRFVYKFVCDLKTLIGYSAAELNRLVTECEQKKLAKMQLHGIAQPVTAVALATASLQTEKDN
# Summary of the method: as §1
# ERG = target: T4, ERG (Homo sapiens, UniProt P11308 1-479); conditions: protein: recombinant; tags: N-terminal GST; dsDNA, one strand shown
# T4 sequence: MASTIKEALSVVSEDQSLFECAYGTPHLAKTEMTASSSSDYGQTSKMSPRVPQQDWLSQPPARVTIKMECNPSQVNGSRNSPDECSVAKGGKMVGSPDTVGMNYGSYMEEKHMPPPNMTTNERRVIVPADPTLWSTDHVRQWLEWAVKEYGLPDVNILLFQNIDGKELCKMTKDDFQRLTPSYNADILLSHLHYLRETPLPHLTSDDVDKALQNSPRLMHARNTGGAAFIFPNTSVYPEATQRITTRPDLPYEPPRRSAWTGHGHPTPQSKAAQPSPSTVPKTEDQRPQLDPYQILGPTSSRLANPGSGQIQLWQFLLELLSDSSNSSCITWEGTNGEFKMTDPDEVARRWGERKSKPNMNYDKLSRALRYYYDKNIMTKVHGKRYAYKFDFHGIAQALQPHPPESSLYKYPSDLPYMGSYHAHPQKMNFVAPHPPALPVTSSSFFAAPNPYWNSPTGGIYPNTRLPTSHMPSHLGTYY
# Summary of the method: as §1
# ELF1 = ELF1 (Homo sapiens, UniProt P32519 1-619); conditions: protein: recombinant; tags: N-terminal GST; dsDNA, one strand shown
# Summary of the method: as §1
# EHF = target: T5, EHF (Homo sapiens, UniProt Q9NZC4 1-300); conditions: protein: recombinant; tags: N-terminal GST; dsDNA, one strand shown
# T5 sequence: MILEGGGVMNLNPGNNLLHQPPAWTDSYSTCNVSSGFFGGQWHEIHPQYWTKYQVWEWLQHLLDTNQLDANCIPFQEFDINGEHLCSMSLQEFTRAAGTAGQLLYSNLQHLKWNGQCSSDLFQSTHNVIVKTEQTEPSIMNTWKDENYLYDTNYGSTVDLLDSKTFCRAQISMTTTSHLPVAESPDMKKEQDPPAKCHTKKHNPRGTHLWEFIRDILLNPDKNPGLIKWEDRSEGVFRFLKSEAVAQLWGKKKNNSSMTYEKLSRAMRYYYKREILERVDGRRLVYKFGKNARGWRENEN
# Summary of the method: as §1
# SPI1 = SPI1 (Homo sapiens, UniProt P17947 1-270); conditions: protein: recombinant; tags: N-terminal GST; dsDNA, one strand shown
# Summary of the method: as §1
# SPIB = SPIB (Homo sapiens, UniProt Q01892 1-262); conditions: protein: recombinant; tags: N-terminal GST; dsDNA, one strand shown
# Summary of the method: as §1
# ELK3 = target: T6, ELK3 (Homo sapiens, UniProt P41970 1-407); conditions: protein: recombinant; tags: N-terminal GST; dsDNA, one strand shown
# T6 sequence: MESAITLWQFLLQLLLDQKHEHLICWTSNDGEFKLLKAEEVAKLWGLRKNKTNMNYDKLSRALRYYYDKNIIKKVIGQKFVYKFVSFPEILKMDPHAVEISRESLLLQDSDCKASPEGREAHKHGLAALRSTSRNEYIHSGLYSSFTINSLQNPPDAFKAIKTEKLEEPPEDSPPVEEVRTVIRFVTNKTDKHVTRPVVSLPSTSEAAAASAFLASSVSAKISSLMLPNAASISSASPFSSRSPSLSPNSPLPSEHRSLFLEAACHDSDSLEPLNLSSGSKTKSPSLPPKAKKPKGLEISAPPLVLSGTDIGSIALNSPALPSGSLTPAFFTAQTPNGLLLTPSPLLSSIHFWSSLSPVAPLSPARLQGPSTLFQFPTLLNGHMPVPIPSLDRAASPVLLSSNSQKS
# Summary of the method: as §1
# FEV = target: T7, FEV (Homo sapiens, UniProt Q99581 1-238); conditions: protein: recombinant; tags: N-terminal GST; dsDNA, one strand shown
# T7 sequence: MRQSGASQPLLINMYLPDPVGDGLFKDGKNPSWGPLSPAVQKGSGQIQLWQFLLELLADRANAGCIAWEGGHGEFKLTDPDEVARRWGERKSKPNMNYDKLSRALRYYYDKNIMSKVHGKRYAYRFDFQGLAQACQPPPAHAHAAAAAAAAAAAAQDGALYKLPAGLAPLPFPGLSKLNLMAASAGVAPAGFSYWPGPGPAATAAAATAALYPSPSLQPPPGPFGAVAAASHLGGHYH
# Summary of the method: as §1
# ETV5 = ETV5 (Homo sapiens, UniProt P41161 1-510); conditions: protein: recombinant; tags: N-terminal GST; dsDNA, one strand shown
# Summary of the method: as §1
# HSF1 = HSF1 (Homo sapiens, UniProt Q00613 1-529); conditions: protein: recombinant; tags: N-terminal GST; chain copies: 3; dsDNA, one strand shown
# Summary of the method: as §1
# SPIC = target: T8, SPIC (Homo sapiens, UniProt Q8N5J4 1-248); conditions: protein: recombinant; tags: N-terminal GST; dsDNA, one strand shown
# T8 sequence: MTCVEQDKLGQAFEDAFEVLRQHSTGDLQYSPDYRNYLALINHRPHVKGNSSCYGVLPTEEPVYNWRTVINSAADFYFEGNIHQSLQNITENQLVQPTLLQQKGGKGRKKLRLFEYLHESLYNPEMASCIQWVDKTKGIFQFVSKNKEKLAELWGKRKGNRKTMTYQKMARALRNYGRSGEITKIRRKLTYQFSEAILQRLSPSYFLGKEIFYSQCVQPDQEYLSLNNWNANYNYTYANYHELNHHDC
# Summary of the method: as §1
# ELF4 = ELF4 (Homo sapiens, UniProt Q99607 1-663); conditions: protein: recombinant; tags: N-terminal GST; dsDNA, one strand shown
# Summary of the method: as §1
# ELK4 = target: T9, ELK4 (Homo sapiens, UniProt P28324-2 1-405); conditions: protein: recombinant; tags: N-terminal GST; dsDNA, one strand shown
# T9 sequence: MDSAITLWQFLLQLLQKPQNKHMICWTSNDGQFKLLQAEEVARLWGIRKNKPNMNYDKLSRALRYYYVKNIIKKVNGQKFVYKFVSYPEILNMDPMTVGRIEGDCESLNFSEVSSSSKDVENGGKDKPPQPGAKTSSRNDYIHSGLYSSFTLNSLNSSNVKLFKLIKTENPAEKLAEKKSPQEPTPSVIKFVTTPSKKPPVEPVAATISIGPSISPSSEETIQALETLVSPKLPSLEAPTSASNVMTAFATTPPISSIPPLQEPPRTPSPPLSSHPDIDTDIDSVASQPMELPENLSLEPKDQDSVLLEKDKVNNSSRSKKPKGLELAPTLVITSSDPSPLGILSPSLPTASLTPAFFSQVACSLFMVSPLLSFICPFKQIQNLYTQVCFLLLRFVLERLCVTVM
# Summary of the method: as §1
# ELF3 = target: T10, ELF3 (Homo sapiens, UniProt P78545 1-371); conditions: protein: recombinant; tags: N-terminal GST; dsDNA, one strand shown
# T10 sequence: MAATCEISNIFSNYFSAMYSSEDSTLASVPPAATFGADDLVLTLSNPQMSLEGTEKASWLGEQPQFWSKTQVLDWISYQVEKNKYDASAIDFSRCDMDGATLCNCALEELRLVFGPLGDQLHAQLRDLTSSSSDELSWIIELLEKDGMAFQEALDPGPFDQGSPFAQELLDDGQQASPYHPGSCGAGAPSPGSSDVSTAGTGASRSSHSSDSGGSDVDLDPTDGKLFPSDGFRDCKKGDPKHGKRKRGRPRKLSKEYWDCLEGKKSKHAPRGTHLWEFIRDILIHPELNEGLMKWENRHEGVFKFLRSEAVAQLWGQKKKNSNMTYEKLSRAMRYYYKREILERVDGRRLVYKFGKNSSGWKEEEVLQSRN
# Summary of the method: as §1
# CRX = CRX (Homo sapiens, UniProt O43186 1-299); conditions: protein: recombinant; tags: N-terminal GST; dsDNA, one strand shown
# Summary of the method: as §1
# ETV1 = ETV1 (Homo sapiens, UniProt P50549 1-477); conditions: protein: recombinant; tags: N-terminal GST; dsDNA, one strand shown
# Summary of the method: as §1
# ELF4, sequence (Q99607 whole entry): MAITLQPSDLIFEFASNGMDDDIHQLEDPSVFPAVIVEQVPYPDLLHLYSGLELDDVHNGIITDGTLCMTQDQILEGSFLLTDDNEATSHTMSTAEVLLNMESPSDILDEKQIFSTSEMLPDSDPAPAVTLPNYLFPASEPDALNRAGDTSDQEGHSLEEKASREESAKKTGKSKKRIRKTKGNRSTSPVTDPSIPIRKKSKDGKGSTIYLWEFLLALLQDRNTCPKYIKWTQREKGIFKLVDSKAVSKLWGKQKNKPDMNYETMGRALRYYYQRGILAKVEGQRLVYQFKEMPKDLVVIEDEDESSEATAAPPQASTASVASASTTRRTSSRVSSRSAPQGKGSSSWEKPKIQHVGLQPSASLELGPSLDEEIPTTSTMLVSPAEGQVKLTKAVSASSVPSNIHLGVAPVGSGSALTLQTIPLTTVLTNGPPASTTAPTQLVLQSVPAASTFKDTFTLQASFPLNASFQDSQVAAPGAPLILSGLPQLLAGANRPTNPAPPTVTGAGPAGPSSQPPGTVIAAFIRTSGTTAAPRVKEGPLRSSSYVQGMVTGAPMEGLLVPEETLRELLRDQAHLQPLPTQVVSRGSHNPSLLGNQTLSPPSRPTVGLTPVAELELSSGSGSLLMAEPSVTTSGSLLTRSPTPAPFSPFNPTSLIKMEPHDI
# ELF1, sequence (P32519 whole entry): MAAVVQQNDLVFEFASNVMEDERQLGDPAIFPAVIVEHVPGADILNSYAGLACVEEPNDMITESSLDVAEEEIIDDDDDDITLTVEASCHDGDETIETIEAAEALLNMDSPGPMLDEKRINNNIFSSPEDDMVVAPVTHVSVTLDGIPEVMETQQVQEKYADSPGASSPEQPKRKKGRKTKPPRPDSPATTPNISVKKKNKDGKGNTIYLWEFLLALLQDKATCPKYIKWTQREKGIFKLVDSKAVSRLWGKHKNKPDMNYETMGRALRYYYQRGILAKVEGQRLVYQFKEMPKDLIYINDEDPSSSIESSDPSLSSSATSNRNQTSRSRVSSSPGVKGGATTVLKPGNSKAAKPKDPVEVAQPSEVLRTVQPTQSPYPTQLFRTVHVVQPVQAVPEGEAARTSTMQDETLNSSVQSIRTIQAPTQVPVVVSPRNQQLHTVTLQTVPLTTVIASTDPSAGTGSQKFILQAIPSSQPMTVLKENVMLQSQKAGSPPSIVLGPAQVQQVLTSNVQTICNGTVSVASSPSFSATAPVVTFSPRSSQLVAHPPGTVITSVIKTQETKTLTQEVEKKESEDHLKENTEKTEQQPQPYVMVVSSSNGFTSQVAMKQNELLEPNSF
# CRX, sequence (O43186 whole entry): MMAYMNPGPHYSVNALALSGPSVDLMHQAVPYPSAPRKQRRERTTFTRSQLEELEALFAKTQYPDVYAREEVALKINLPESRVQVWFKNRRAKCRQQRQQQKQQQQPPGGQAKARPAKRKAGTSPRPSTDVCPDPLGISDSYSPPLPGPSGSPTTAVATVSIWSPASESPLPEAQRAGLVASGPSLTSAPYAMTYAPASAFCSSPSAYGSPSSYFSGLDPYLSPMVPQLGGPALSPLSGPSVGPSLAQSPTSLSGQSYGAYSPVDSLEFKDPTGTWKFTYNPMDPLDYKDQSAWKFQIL
# HSF1, sequence (Q00613 whole entry): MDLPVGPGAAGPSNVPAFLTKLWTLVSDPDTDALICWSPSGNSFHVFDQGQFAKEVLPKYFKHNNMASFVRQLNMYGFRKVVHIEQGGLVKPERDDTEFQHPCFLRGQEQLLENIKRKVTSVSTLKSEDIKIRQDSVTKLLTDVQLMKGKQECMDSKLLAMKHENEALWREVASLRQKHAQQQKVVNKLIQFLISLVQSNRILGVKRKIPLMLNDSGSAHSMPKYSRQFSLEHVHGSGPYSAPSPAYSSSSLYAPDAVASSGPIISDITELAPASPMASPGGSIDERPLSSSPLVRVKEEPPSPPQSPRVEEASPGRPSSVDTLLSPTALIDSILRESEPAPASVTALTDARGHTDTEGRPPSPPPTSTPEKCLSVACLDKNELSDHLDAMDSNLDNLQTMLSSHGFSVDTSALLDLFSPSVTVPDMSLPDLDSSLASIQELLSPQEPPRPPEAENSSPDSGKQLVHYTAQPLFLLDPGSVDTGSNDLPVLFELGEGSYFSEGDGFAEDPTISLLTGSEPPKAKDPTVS
# ETV5, sequence (P41161 whole entry): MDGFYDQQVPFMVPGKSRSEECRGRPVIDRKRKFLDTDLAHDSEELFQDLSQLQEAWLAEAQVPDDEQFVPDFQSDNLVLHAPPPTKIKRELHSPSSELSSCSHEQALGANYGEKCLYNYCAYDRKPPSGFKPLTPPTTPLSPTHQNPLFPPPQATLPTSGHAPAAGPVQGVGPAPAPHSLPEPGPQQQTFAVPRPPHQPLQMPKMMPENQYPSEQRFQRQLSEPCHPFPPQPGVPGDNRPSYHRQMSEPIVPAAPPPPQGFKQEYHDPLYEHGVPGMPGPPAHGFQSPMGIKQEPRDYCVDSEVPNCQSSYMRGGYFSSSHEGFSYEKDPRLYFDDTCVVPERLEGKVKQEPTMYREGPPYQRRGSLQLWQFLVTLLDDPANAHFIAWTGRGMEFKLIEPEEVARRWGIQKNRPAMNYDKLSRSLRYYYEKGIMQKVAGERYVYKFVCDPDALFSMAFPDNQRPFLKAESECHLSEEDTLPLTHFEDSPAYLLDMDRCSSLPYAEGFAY
# SPIB, sequence (Q01892 whole entry): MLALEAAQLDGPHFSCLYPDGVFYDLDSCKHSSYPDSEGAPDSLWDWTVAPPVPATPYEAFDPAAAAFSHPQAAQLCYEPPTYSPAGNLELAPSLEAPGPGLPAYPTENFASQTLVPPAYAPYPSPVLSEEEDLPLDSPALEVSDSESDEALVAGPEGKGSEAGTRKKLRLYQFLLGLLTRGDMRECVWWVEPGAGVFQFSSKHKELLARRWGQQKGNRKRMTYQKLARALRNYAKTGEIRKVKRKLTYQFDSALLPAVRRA
# ETV1, sequence (P50549 whole entry): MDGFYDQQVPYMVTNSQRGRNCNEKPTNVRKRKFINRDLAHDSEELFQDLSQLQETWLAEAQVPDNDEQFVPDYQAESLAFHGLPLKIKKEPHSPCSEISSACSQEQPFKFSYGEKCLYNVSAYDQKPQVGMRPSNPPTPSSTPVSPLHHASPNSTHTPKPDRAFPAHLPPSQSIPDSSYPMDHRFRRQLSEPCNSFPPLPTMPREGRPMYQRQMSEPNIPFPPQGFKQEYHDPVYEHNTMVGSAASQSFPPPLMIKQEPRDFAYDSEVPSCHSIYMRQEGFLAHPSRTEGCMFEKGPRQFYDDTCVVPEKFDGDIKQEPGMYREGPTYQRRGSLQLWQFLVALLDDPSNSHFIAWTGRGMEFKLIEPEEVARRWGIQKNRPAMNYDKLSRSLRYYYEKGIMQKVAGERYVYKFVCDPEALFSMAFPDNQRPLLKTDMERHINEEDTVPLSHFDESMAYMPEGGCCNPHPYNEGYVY
Sequence,binding signal (FLI1),binding signal (ELK1),binding signal (GABPA),binding signal (ERG),binding signal (ELF1),binding signal (EHF),binding signal (SPI1),binding signal (SPIB),binding signal (ELK3),binding signal (FEV),binding signal (ETV5),binding signal (HSF1),binding signal (SPIC),binding signal (ELF4),binding signal (ELK4),binding signal (ELF3),binding signal (CRX),binding signal (ETV1)
CATGAT,"1.15 fold enrichment (6-mer frequency, TF over GST control)","1.06 fold enrichment (6-mer frequency, TF over GST control)","1.19 fold enrichment (6-mer frequency, TF over GST control)","1.03 fold enrichment (6-mer frequency, TF over GST control)","1.09 fold enrichment (6-mer frequency, TF over GST control)","1.09 fold enrichment (6-mer frequency, TF over GST control)","1.03 fold enrichment (6-mer frequency, TF over GST control)","1.04 fold enrichment (6-mer frequency, TF over GST control)","1.19 fold enrichment (6-mer frequency, TF over GST control)","1.06 fold enrichment (6-mer frequency, TF over GST control)","1.08 fold enrichment (6-mer frequency, TF over GST control)","1.1 fold enrichment (6-mer frequency, TF over GST control)","1.14 fold enrichment (6-mer frequency, TF over GST control)","1.17 fold enrichment (6-mer frequency, TF over GST control)","1.13 fold enrichment (6-mer frequency, TF over GST control)","1.08 fold enrichment (6-mer frequency, TF over GST control)","1.17 fold enrichment (6-mer frequency, TF over GST control)","1.07 fold enrichment (6-mer frequency, TF over GST control)"
CTATCG,"1.13 fold enrichment (6-mer frequency, TF over GST control)","1.14 fold enrichment (6-mer frequency, TF over GST control)","1.05 fold enrichment (6-mer frequency, TF over GST control)","1.09 fold enrichment (6-mer frequency, TF over GST control)","1.11 fold enrichment (6-mer frequency, TF over GST control)","1.07 fold enrichment (6-mer frequency, TF over GST control)","1.13 fold enrichment (6-mer frequency, TF over GST control)","1.11 fold enrichment (6-mer frequency, TF over GST control)","1.08 fold enrichment (6-mer frequency, TF over GST control)","1.01 fold enrichment (6-mer frequency, TF over GST control)","1.06 fold enrichment (6-mer frequency, TF over GST control)","1.17 fold enrichment (6-mer frequency, TF over GST control)","1.04 fold enrichment (6-mer frequency, TF over GST control)","1.15 fold enrichment (6-mer frequency, TF over GST control)","1.09 fold enrichment (6-mer frequency, TF over GST control)","1.22 fold enrichment (6-mer frequency, TF over GST control)","1.08 fold enrichment (6-mer frequency, TF over GST control)","1.13 fold enrichment (6-mer frequency, TF over GST control)"
